Test results taken from PubChem BioAssay AID743342 (Broad Institute, 2014).
Measured potencies and affinities stand elsewhere. Activity calls are given as the source filed them.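 How the source made its calls: active means every replicate test run was called active, each showing a signal decrease within twice the top valid dose; inconclusive means replicate test runs disagree on the call; inactive means every test run inactive, including signal moving upward.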

System: Drosophila bursicon receptor LGR2 (rickets)
Assay: LGR2 antagonists, dose response, cell-based, HEK293, CRE-luciferase reporter, cherry pick (AID 743342)

Structure (SMILES) | outcome
CC(C)NC(=O)Nc1ccc2c(c1)C(=O)N([C@H](C)CO)C[C@@H](C)[C@H](CN(C)S(C)(=O)=O)OCCCC[C@H](C)O2 | inactive
C[C@@H]1CN([C@@H](C)CO)C(=O)c2cc(NS(C)(=O)=O)ccc2O[C@@H](C)CCCCO[C@@H]1CN(C)Cc1ccc(C(F)(F)F)cc1 | inactive
COc1ccc(S(=O)(=O)Nc2ccc3c(c2)C(=O)N([C@@H](C)CO)C[C@@H](C)[C@H](CN(C)C(=O)Nc2cccc4ccccc24)OCCCC[C@H](C)O3)cc1 | inactive
C[C@H](CO)N1C[C@H](C)[C@H](CN(C)C(=O)Cc2ccccc2)OCCCC[C@H](C)Oc2ccc(NC(=O)Nc3ccc(C(F)(F)F)cc3)cc2C1=O | inactive
Cc1ccc(S(=O)(=O)Nc2ccc3c(c2)C(=O)N([C@H](C)CO)C[C@@H](C)[C@H](CN(C)S(=O)(=O)c2cccs2)OCCCC[C@@H](C)O3)cc1 | inactive
C[C@@H]1CCCCO[C@H](CN(C)CC2CCCCC2)[C@H](C)CN([C@H](C)CO)C(=O)c2cc(NS(=O)(=O)c3ccccc3)ccc2O1 | inactive
COc1ccc(S(=O)(=O)Nc2ccc3c(c2)C(=O)N([C@@H](C)CO)C[C@H](C)[C@@H](CN(C)C(=O)Nc2cccc4ccccc24)OCCCC[C@H](C)O3)cc1 | inactive
Cc1noc(C)c1S(=O)(=O)Nc1ccc2c(c1)C(=O)N([C@H](C)CO)C[C@H](C)[C@H](CN(C)C(=O)Nc1ccc(F)cc1)OCCCC[C@@H](C)O2 | inactive
COc1ccc(S(=O)(=O)Nc2ccc3c(c2)C(=O)N([C@H](C)CO)C[C@H](C)[C@H](CN(C)S(=O)(=O)c2ccc(F)cc2)OCCCC[C@@H](C)O3)cc1 | inactive
